{"source": "PubChem BioAssay (Tox21)", "note": "Several values for one entry are separate records, joined by “and”; a condition that tells them apart may be missing. Equal values may be shown once. Inconclusive results are not listed. A call without a number means that no potency is given here. Activity calls are given as the source filed them. The call rests on the fitted dose curve; in most records, active means well fitted cell-killing curve with a large enough effect in the repeat runs; inconclusive means weak or mixed curves, or effect the other way; inactive means flat fitted curve, though single readings scatter.", "data": [{"assay": "qHTS assay to identify small molecule antagonists of the estrogen receptor alpha (ER-alpha) signaling pathway using the BG1 cell line - cell viability counter screen (AID 743081);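 further: compound given together with 17beta-estradiol as the ER stimulus; nearly all actives have a fitted effect of over 45% in size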; further: potency means the concentration at half of the fitted maximal effect", "details": "BG1Luc4E2 viability, CellTiter-Fluor, 22 h; series mostly up to 70.3 µM", "values": [{"molecule": "CN1CCN2c3ccccc3Cc3ccccc3C2C1", "note": "(centres undefined)", "Potency": "26.6 µM (active)"}, {"molecule": "C/C=C/C=C/COC(=O)C(C)C", "Potency": "inactive"}, {"molecule": "CCCCCC(C)OC(=O)COc1ccc(Cl)c2cccnc12", "note": "(centres undefined)", "Potency": "inactive"}, {"molecule": "Cc1cc(C(C)(C)C)cc(C)c1CC1=NCCN1", "Potency": "inactive"}, {"molecule": "CN1CCC[C@@H]1CCO[C@](C)(c1ccccc1)c1ccc(Cl)cc1", "Potency": "inactive"}, {"molecule": "Cc1ccc(N/N=c2\\c(=O)cc/c(=N\\Nc3ccc(S(=O)(=O)O)cc3)c2=O)c(C)c1", "Potency": "54.5 µM (active)"}, {"molecule": "CCOc1ccc2ccccc2c1C(=O)N[C@@H]1C(=O)N2[C@@H]1SC(C)(C)[C@@H]2C(=O)O", "Potency": "inactive"}, {"molecule": "CC(C)CCOC(=O)/C=C/c1ccccc1", "Potency": "inactive"}, {"molecule": "C[C@H]1NCc2cc(-c3ccc4c(=O)c(C(=O)O)cn(C5CC5)c4c3OC(F)F)ccc21", "Potency": "inactive"}, {"molecule": "CCCCCCCCCCCCCCCC[N+](C)(C)CC", "Potency": "54.6 µM (active)"}, {"molecule": "CN1CCCCC1CCN1c2ccccc2Sc2ccc(S(C)=O)cc21", "note": "(centres undefined)", "Potency": "inactive"}, {"molecule": "CCC(=O)C(=O)CC", "Potency": "inactive"}, {"molecule": "Nc1cc(Cl)c(O)c(Cl)c1", "Potency": "inactive"}, {"molecule": "O=S(=O)(O)c1ccc(N=Nc2c(O)ccc3ccccc23)cc1", "Potency": "27.3 µM (active)"}, {"molecule": "CC[C@H](C)COC(=O)/C=C/c1ccc(N=Cc2ccc(OC)cc2)cc1", "Potency": "inactive"}, {"molecule": "O=c1c(O)c(-c2ccc(O)cc2O)oc2cc(O)cc(O)c12", "Potency": "inactive"}, {"molecule": "COCCOc1cc2cc(C(=O)NC3CCN(C(C)C)CC3)n(CC(=O)Nc3ccc(Cl)cn3)c2cn1", "Potency": "inactive"}, {"molecule": "Cl[Si](Cl)(c1ccccc1)c1ccccc1", "Potency": "inactive"}, {"molecule": "CC(C)(C)c1ccc(C(O)CCCN2CCC(C(O)(c3ccccc3)c3ccccc3)CC2)cc1", "note": "(centres undefined)", "Potency": "inactive"}, {"molecule": "NC(=S)NC(N)=S", "Potency": "inactive"}, {"molecule": "CCCCC/C=C\\C/C=C\\CCCCCCCC(=O)O", "Potency": "inactive"}, {"molecule": "O=C(Nc1ccc2c(O)c(N=Nc3ccc(N=Nc4ccc(S(=O)(=O)O)cc4)cc3)c(S(=O)(=O)O)cc2c1)c1ccccc1", "Potency": "27.3 µM (active)"}, {"molecule": "[Cu+]", "Potency": "inactive"}, {"molecule": "Cc1cc(C(C)(C)C)c(O)c(C)c1Cn1c(=O)n(Cc2c(C)cc(C(C)(C)C)c(O)c2C)c(=O)n(Cc2c(C)cc(C(C)(C)C)c(O)c2C)c1=O", "Potency": "inactive"}, {"molecule": "CCOC(=O)c1ccc(C2CCC(NC[C@H](O)COc3ccc(O)c(NS(C)(=O)=O)c3)CC2)cc1", "note": "(some centres undefined)", "Potency": "inactive"}, {"molecule": "CC(N=C(NC#N)Nc1ccncc1)C(C)(C)C", "note": "(centres undefined)", "Potency": "inactive"}, {"molecule": "COc1cc(S(=O)(=O)O)c(C)cc1N=Nc1c(O)ccc2cc(S(=O)(=O)O)ccc12", "Potency": "30.6 µM (active)"}, {"molecule": "CCCCCCCCCCCCCC[N+](C)(C)Cc1ccccc1", "Potency": "inactive"}, {"molecule": "COc1cccc2c1C(=O)c1c(O)c3c(c(O)c1C2=O)C[C@@](O)(C(C)=O)C[C@@H]3O[C@H]1C[C@H](N)[C@H](O)[C@H](C)O1", "Potency": "21.1 µM (active) and 27.5 µM (active)"}]}]}
